# Screens deposited in PubChem by National Center for Advancing Translational Sciences (NCATS).
# Compounds with a hit are over-represented: about 9.9% of the library has one in this group of screens.
# SW480 rereplic = inducers of DNA re-replication in SW480 colon cancer cells | SW480 DNA re-replication, Hoechst DNA content imaging, 48 h | AID 624297 | Potency, µM (top dose mostly 46.1 µM), for inactives: at the highest dose re-replication activation, usual class: activators | actives 1.8% (n = 340,000); note: potency is the fitted concentration of half-maximal effect; % of control where 0% means no effect; nearly all actives have a fitted effect of over 55% in size
#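 Per well, 250 cells were exposed to pinned compound for 48 hr. Nuclear DNA was visualised with Hoechst (40 min, 37 C) and total object intensity recorded by fluorescence scanning.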
# IL-1B inflam inh = inflammasome signaling inhibition, IL-1 beta readout | actives 4.7% (n = 360,000) | THP-1 LPS/ATP IL-1B secretion, AlphaLISA, 16 h; active compounds read low | activity change, % at 57.5 µM; in the data active = activity change below about -50%; inconclusive = mostly about -30% to -49%; note: % is set by controls: 0 for no effect and ±100 for the full control effect
#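 Secreted IL-1B measured by AlphaLISA bead assay after 16 h compound exposure of THP-1 cells; compounds (final up to 57.5 uM) added 1 h before LPS (250 ng/mL) and ATP (1.25 mM) stimulation; lower signal means less secretion.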
# KB-3-1 cytotox = kills parental KB-3-1 adenocarcinoma cells; KB-3-1 viability, CellTiter-Glo ATP luminescence, 72 h; Potency, µM (titrated, usually from 46.1 µM), actives largely listed as cytotoxic; actives 1.4% (n = 400,000); note: potency is the fitted concentration of half-maximal effect; % is set by controls: 0 for no effect and ±100 for the full control effect; nearly all actives have a fitted effect of over 60% in size
#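 Cytotoxicity measured as CellTiter-Glo luminescence after 72 h at 37 C. Compound titrations were pinned onto drug-naive KB-3-1 parental adenocarcinoma cells grown in DMEM with 10% FBS, and normalized data fitted to concentration-response curves.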
# MCF10A rereplic = induces DNA re-replication in MCF 10a normal breast cells. MCF 10A DNA re-replication, Hoechst nuclear intensity, 48 h. Potency, µM (doses to about 46.1 µM), for the others: at the highest dose activity, positive = re-replication, usual class: activators. actives 2.9% (n = 350,000). AID 624296; note: potency is the fitted concentration of half-maximal effect; % of control where 0% means no effect; nearly all actives have a fitted effect of over 50% in size
# KB-V1 MDR tox = kills drug-selected multidrug resistant KB-V1 cells. KB-V1 MDR cells viability, CellTiter-Glo, 72 h. Potency, µM (titrated, usually from 46.1 µM), hits mostly cytotoxic. AID 1347076. actives 3.4% (n = 400,000); note: potency is the fitted concentration of half-maximal effect; % is set by controls: 0 for no effect and ±100 for the full control effect; nearly all actives have a fitted effect of over 60% in size
#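 Cytotoxicity toward P-gp-expressing KB-V1 cells was determined as loss of CellTiter-Glo luminescence after 72 h at 37 degrees C. Compounds were tested in quantitative HTS format across a concentration range, with curves fitted to normalized data.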
# Starred values were filed as active, the others as inactive; i = inactive; ? = inconclusive; . = no result shown; [ ] = dose if it differs, or a comment. Unless noted, calls come from the whole dose curve; as a rule, active = well fitted curve in the direction sought with a large enough effect; inconclusive = small, poorly fitted or top-dose-only effect, or another doubt; inactive = no such curve, though single readings can be large; an effect the other way counts as inactive or inconclusive.
SMILES,SW480 rereplic,IL-1B inflam inh,KB-3-1 cytotox,MCF10A rereplic,KB-V1 MDR tox
COc1cccc(-c2nc3c(C#N)c[nH]n3c2NC2CCCC2)c1OC,.,.,i,.,i
COc1ccc(NC(=O)CCn2nc(-c3ccc(Cl)cc3)c3ccccc3c2=O)cc1,.,.,i,.,i
Cc1ccc(S(=O)(=O)/N=C(\Sc2ccccc2)c2ccccc2)cc1,24.8%,-50.4*,i,?,i
COc1cc(NC(=O)COc2cc3oc(=O)cc(C)c3cc2Cl)cc(OC)c1OC,1.5%,-16.3,i,-6.5%,i
CC(NC(c1ccccc1)c1ccccc1)C(=O)N1CCCc2ccccc21 (centres undefined),-2.3%,-5.3,18.4µM*,?,13µM*
CCOc1cc(/C=N/NC(=O)c2ccc(CN3CCOCC3)cc2)ccc1OCc1ccccc1,-2.1%,41.9,?,7.7%,2.31µM*
COc1ccc(NS(=O)(=O)c2ccc3[nH]c4c(c3c2)CCCC4)c(OC)c1,.,.,i,.,i
COC(=O)c1ccccc1NC(=O)N1c2ccccc2CC1C (centres undefined),-1.6%,18.5,i,?,23.1µM*
O=C(/C=C/Nc1ccccc1)c1ccc(Cl)cc1Cl,0.1%,-10.8,i,22.5%,i
CCOC(=O)C(=NC(C)CC)NNc1ccc(Br)cc1 (centres undefined),3.9%,16.3,i,?,i
CCOCCn1c(CN2CCN(c3ccc(F)cc3)CC2)nc2c1c(=O)n(C)c(=O)n2C,-3.1%,34.7,?,4.9%,9.2µM*
CC(=O)Nc1ccc(NC2=C/C(=N/S(=O)(=O)c3cccs3)c3ccccc3C2=O)cc1,4.11µM*,-95.2*,20.6µM*,8.2µM*,i
CC(C)Cn1c(=O)c(C(=O)Nc2cnccn2)c(O)c2ccccc21,3.0%,30.9,i,-1.5%,i
COc1ccc(C(C(=O)NC2CCCCC2)N(C(=O)CCl)c2cccc(Cl)c2)cc1 (centres undefined),?,-110.2*,18.4µM*,20.6µM*,16.4µM*
O=C(CN1C(=O)c2cccc3cccc1c23)N1CCN(c2ccc(F)cc2)CC1,?,14.1,i,11.2µM*,i
CCN(CC)S(=O)(=O)c1cc(NC(=O)CN2C(=O)NC(C)(c3ccccc3)C2=O)ccc1C (centres undefined),5.6%,6.1,i,25.0%,i
COc1ccc(C2=NOC(C(=O)N3CCCc4ccccc43)C2)cc1 (centres undefined),-2.6%,-14.7,i,?,13µM*
Cc1ccc2sc(N(CCCN(C)C)C(=O)CCS(=O)(=O)c3ccccc3)nc2c1C,?,-92.8*,16.4µM*,?,i
O=[N+]([O-])c1cc([N+](=O)[O-])c(Oc2ccc(Cl)c3cccnc23)cc1NN1CCCCC1,1.2%,-16.2,i,1.9%,?
COCCN(C(=O)C1CCCO1)c1c(N)n(CC(C)C)c(=O)[nH]c1=O (centres undefined),-20.0%,1.0,i,2.0%,i
CC(C)(C)OC(=O)[C@H](Cc1ccccc1)NC(=O)c1[nH]cnc1C(=O)Nc1ccc(Cl)cc1,?,-59.2*,?,?,?
COc1ccc(Cl)cc1NCC(=O)Nc1ccc(OC)c(S(=O)(=O)N2CCCCC2)c1,-14.9%,0.0,i,0.0%,i
CCOC(=O)/C(=C/Nc1ccc(F)cc1)[N+](=O)[O-],-7.0%,0.0,?,-1.3%,i
O=C(NCc1ccccc1Cl)c1cc2c(s1)-c1ccc(Cl)cc1SC2,.,.,i,.,i
CC(NCCOCCOc1ccccc1)c1ccccc1 (centres undefined),-4.7%,-7.8,i,9.2%,?
SMILES,SW480 rereplic,IL-1B inflam inh,KB-3-1 cytotox,MCF10A rereplic,KB-V1 MDR tox
CC(=O)Nc1ccc(C=NN=C2c3ccccc3-c3ccccc32)cc1,0.5%,3.8,i,?,18.4µM*
O=C1c2ccccc2C(=Cc2cccnc2)c2ccccc21,.,-16.7,i,.,i
COc1ccc(C2CC(C)(c3ccc(OC)cc3)Nc3ccccc3N2)cc1 (centres undefined),?,-11.0,20.6µM*,?,?
CC(C)CC1OC(C(C)C)Cc2[nH]c(=S)[nH]c(=O)c21 (centres undefined),.,37.8,i,.,i
Fc1cccc(Cc2noc(CN3CCC(c4ccncc4)CC3)n2)c1,6.4%,23.1,?,15.1%,i
COCC1CCCN(Cc2cn(Cc3ccccc3)nc2-c2cc3ccccc3o2)C1 (centres undefined),?,-76.2*,?,3.8%,i
CCOC(=O)Cc1csc(NC(=O)CSc2nc(N)c3c(C)c(C)sc3n2)n1,-0.2%,7.5,i,7.6%,8.2µM*
CC1(Cc2ccc(OC(F)(F)F)cc2)C(=O)Nc2ccc(S(=O)(=O)NC3CCCCC3)cc21 (centres undefined),.,-71.6*,?,.,?
Nc1ccc(Cl)c(S(=O)(=O)Nc2cccc(Cl)c2)c1,-62.7%,2.2,i,0.184µM*,i
COc1ccc(CNC(=O)CN(C(=O)CCC(=O)Nc2nccs2)c2cccc(C)c2)cc1,-39.4%,16.8,i,?,i
O=C1Nc2c(c(=O)[nH]c(=O)n2-c2ccccc2)C1(NS(=O)(=O)c1ccc(Cl)cc1)C(F)(F)F (centres undefined),.,.,i,.,i
Cc1cccc(NC(=O)c2ccc(C(=O)Nc3cccc(C)c3C)cc2)c1C,.,.,i,.,?
Cc1ccc2cc(COC(=O)C3CCCO3)c(=O)[nH]c2c1 (centres undefined),-5.1%,8.0,?,-2.2%,11.6µM*
Cc1nc2ccc(NC(=O)c3nn(CC(C)C)c(=O)c4ccccc34)cc2s1,-3.4%,-85.5*,?,?,?
Cc1ccc2nc(N3CCC(C(=O)O)CC3)nc(-c3ccccc3)c2c1,0.1%,2.0,i,20.6µM*,i
COCCCNC(=O)c1ccc(S(=O)(=O)c2ccc(Cl)cc2)c(NC(C)=O)c1,-11.9%,2.4,i,-9.3%,i
Cc1cc(C)c2c(c1)NC(c1cc3c(cc1Br)OCO3)C1CC=CC21 (centres undefined),-18.2%,0.0,?,?,?
CCOC(=O)COn1c(=O)c(-c2ccco2)[n+]([O-])c2ccccc21,-2.7%,-69.0*,i,-2.6%,i
Cn1c(=O)n(Cc2ccc(Cl)cc2)c(=O)c2c1nc1n2CCN1Cc1ccco1,-0.9%,-1.1,?,6.5%,11.6µM*
Cc1cc2cc(CCNC(=O)CCc3ccccc3)c(=O)[nH]c2cc1C,-8.0%,-11.4,i,-0.5%,i
Cc1ccc(CNC(=O)CCn2nc(-c3ccc(Cl)cc3)ccc2=O)cc1,-3.7%,-28.3,i,4.1%,23.1µM*
CC(C)(C)SCCNC(=O)CN(c1ccc(F)cc1)S(=O)(=O)c1ccccc1,-15.6%,-14.0,i,-12.8%,i
CCN(CC)C(=O)[C@H]1CC(CC(=O)NCC23CC4CC(CC(C4)C2)C3)C(=O)N2CCc3c([nH]c4ccc(OC)cc34)[C@]12C (some centres undefined),-0.2%,-55.3*,i,?,i
COc1ccc(CCNc2c(C)c(C)nc3ncnn23)cc1,8.2µM*,-10.7,i,?,i
